{"source": "PubChem BioAssay (NCATS)", "key": {"[1]": {"experiment": "qHTS of pediatric cancer cell lines to identify multiple opportunities for drug repurposing: Primary screen for MG 63 (6-TG R) cells (AID 1347105); also: nearly all actives have a fitted effect of over 50% in size", "summary_of_the_method": "(§1)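 Cells seeded at 500-1,000 cells/well in growth media, rested 5 hours at 37 degrees C, 5% CO2, then dosed; MIPE compounds at 11-point (from 0.78 nM) and NPC at 8-point (from 0.59 nM) final concentrations. Viability by CellTiter-Glo luminescence after 48 hours.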"}, "[2]": {"experiment": "qHTS of pediatric cancer cell lines to identify multiple opportunities for drug repurposing: Primary screen for control Hh wild type fibroblast cells (AID 1347106)", "summary_of_the_method": "(§2)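 Viability after 48 h compound treatment at 37C, 500-1,000 cells/well, read as ATP luminescence with CellTiter-Glo. Primary screens used 11-point (MIPE, 0.78 nM-46 µM) or 8-point (NPC, 0.59 nM-46 µM) final concentrations; follow-up screens used 11-point dilutions.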"}, "[3]": {"experiment": "qHTS of pediatric cancer cell lines to identify multiple opportunities for drug repurposing: Primary screen for Rh30 cells (AID 1347107)", "summary_of_the_method": "as §2"}, "[4]": {"experiment": "qHTS of pediatric cancer cell lines to identify multiple opportunities for drug repurposing: Primary screen for Rh41 cells (AID 1347108)", "summary_of_the_method": "as §1"}, "[5]": {"experiment": "qHTS of pediatric cancer cell lines to identify multiple opportunities for drug repurposing: Confirmatory screen for SK-N-MC cells (AID 1347111)", "details": "SK-N-MC cell viability", "summary_of_the_method": "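SK-N-MC cells at 500-1,000 cells/well in growth media were pre-incubated 5 h, then exposed to compounds at 11-point dilutions for 48 h at 37 degrees C, 5% CO2. Viability was read as CellTiter-Glo luminescence.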"}}, "note": "Records with an inconclusive call do not appear. A call without a number means that no potency is given here. Values without a mark were called inactive. Active and inactive are the calls of the source. Calls follow the shape of the dose curve; as a rule, active = well fitted curve in the direction sought with a large enough effect; inconclusive = small, poorly fitted or top-dose-only effect, or another doubt; inactive = no such curve, though single readings can be large; an effect the other way counts as inactive or inconclusive.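 For potency in this document: potency is read from the fitted curve at half-maximal effect; cells exposed to compound for 48 h before the readout; nearly all actives have a fitted effect of over 70% in size.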", "data": [{"compound": "COc1cc(Cc2cnc(N)nc2N)cc(OC)c1OC", "values": [{"measurement": "Potency", "setting": "[1]", "result": "inactive"}, {"measurement": "outcome", "setting": "[2]", "result": "inactive"}, {"measurement": "Potency", "setting": "[3]", "result": "inactive"}, {"measurement": "Potency", "setting": "[4]", "result": "inactive"}]}, {"compound": "CCCCNC(=O)NS(=O)(=O)c1ccc(C)cc1", "values": [{"measurement": "Potency", "setting": "[1]", "result": "inactive"}, {"measurement": "outcome", "setting": "[2]", "result": "inactive"}, {"measurement": "Potency", "setting": "[3]", "result": "inactive"}, {"measurement": "Potency", "setting": "[4]", "result": "inactive"}]}, {"compound": "N[C@@H](COP(=O)(O)O)C(=O)O", "values": [{"measurement": "Potency", "setting": "[1]", "result": "inactive"}, {"measurement": "outcome", "setting": "[2]", "result": "inactive"}, {"measurement": "Potency", "setting": "[3]", "result": "inactive"}, {"measurement": "Potency", "setting": "[4]", "result": "inactive"}]}, {"compound": "OCCN1CCN(CCCN2c3ccccc3C=Cc3ccccc32)CC1", "values": [{"measurement": "Potency", "setting": "[1]", "result": "inactive"}, {"measurement": "outcome", "setting": "[2]", "result": "inactive"}, {"measurement": "Potency", "setting": "[3]", "result": "inactive"}, {"measurement": "Potency", "setting": "[4]", "result": "inactive"}]}, {"compound": "CCOC(=O)c1cnc2c(cnn2CC)c1NN=C(C)C", "values": [{"measurement": "Potency", "setting": "[1]", "result": "inactive"}, {"measurement": "outcome", "setting": "[2]", "result": "inactive"}, {"measurement": "Potency", "setting": "[3]", "result": "inactive"}, {"measurement": "Potency", "setting": "[4]", "result": "inactive"}]}, {"compound": "CN(C)C/C=C(/c1ccc(Br)cc1)c1cccnc1", "values": [{"measurement": "Potency", "setting": "[1]", "result": "inactive"}, {"measurement": "outcome", "setting": "[2]", "result": "inactive"}, {"measurement": "Potency", "setting": "[3]", "result": "inactive"}, {"measurement": "Potency", "setting": "[4]", "result": "inactive"}]}, {"compound": "c1ccc2c(c1)CCCC2C1=NCCN1", "note": "(stereo unspecified)", "values": [{"measurement": "Potency", "setting": "[1]", "result": "inactive"}, {"measurement": "outcome", "setting": "[2]", "result": "inactive"}, {"measurement": "Potency", "setting": "[3]", "result": "inactive"}, {"measurement": "Potency", "setting": "[4]", "result": "inactive"}]}, {"compound": "CCO/C([O-])=N/c1c[n+](N2CCOCC2)no1", "values": [{"measurement": "Potency", "setting": "[1]", "result": "inactive"}, {"measurement": "outcome", "setting": "[2]", "result": "inactive"}, {"measurement": "Potency", "setting": "[3]", "result": "inactive"}, {"measurement": "Potency", "setting": "[4]", "result": "inactive"}]}, {"compound": "COC(=O)C1=C(C)NC(C)=C(C(=O)OCCN(C)Cc2ccccc2)C1c1cccc([N+](=O)[O-])c1", "note": "(stereo unspecified)", "values": [{"measurement": "outcome", "setting": "[2]", "result": "inactive"}, {"measurement": "Potency", "setting": "[3]", "result": "inactive"}]}, {"compound": "CCCC(C(=O)OCCN(CC)CC)(c1ccccc1)c1ccccc1", "values": [{"measurement": "outcome", "setting": "[2]", "result": "inactive"}]}, {"compound": "O=c1[nH]c(=O)n([C@H]2C[C@H](O)[C@@H](CO)O2)cc1Br", "values": [{"measurement": "Potency", "setting": "[1]", "result": "inactive"}, {"measurement": "outcome", "setting": "[2]", "result": "inactive"}, {"measurement": "Potency", "setting": "[3]", "result": "inactive"}, {"measurement": "Potency", "setting": "[4]", "result": "inactive"}]}, {"compound": "C=CCc1ccccc1OCC(O)CNC(C)C", "note": "(stereo unspecified)", "values": [{"measurement": "outcome", "setting": "[2]", "result": "inactive"}, {"measurement": "Potency", "setting": "[3]", "result": "inactive"}, {"measurement": "Potency", "setting": "[4]", "result": "inactive"}]}, {"compound": "CCc1cccc(N(C)C(N)=Nc2cccc3ccccc23)c1", "values": [{"measurement": "outcome", "setting": "[2]", "result": "inactive"}, {"measurement": "Potency", "setting": "[3]", "result": "inactive"}]}, {"compound": "NC(N)=N/N=C/c1c(Cl)cccc1Cl", "values": [{"measurement": "Potency", "setting": "[1]", "result": "inactive"}, {"measurement": "outcome", "setting": "[2]", "result": "inactive"}, {"measurement": "Potency", "setting": "[3]", "result": "inactive"}, {"measurement": "Potency", "setting": "[4]", "result": "inactive"}]}, {"compound": "CN(C)CCCN1c2ccccc2Sc2ccc(C(F)(F)F)cc21", "values": [{"measurement": "Potency", "setting": "[1]", "result": "inactive"}, {"measurement": "outcome", "setting": "[2]", "result": "inactive"}, {"measurement": "Potency", "setting": "[3]", "result": "inactive"}, {"measurement": "Potency", "setting": "[4]", "result": "inactive"}, {"measurement": "Potency", "setting": "[5]", "result": "26.1 µM (active)"}]}, {"compound": "OCCN1CCN(CC/C=C2/c3ccccc3Sc3ccc(C(F)(F)F)cc32)CC1", "values": [{"measurement": "outcome", "setting": "[2]", "result": "inactive"}, {"measurement": "Potency", "setting": "[3]", "result": "inactive"}, {"measurement": "Potency", "setting": "[4]", "result": "inactive"}]}]}
